PfM18AAP inh: PfM18AAP inhibitors, malaria aminopeptidase, primary screen, biochemical, QFRET, recombinant enzyme. M18 aspartyl aminopeptidase (Plasmodium falciparum 3D7). H-Glu-NHMec fluorogenic cleavage. inhibition, % at 7.35 µM. 290,000 tested, 1.2% active;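 active means inhibition above the campaign mean inhibition over all tested compounds plus 3 SD, cut at about 28% in these data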;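 further: 0% = plate median of test compound wells and 100% = 2 mM ZnCl2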
PAFAH1B2 FP inh: PAFAH1B2 enzyme inhibitors, primary screen, biochemical, fluorescence polarization, human. recombinant PAFAH1B2, FP-rhodamine activity probe. inhibition, % at 3.39 µM. 340,000 tested, 1.2% active. AID 492953, 2010;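 active means inhibition above the mean of all tested compounds plus 3 SD, cut at about 24% in these data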;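 further: 0% = enzyme with DMSO and 100% = wells lacking PAFAH1B2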
pPAFAH FP inh: pPAFAH enzyme inhibitors, primary screen, biochemical, fluorescence polarization, human. Platelet-activating factor acetylhydrolase (Homo sapiens), Q13093. recombinant pPAFAH, FP-rhodamine probe fluorescence polarization. inhibition, % at 3.39 µM. 330,000 tested, 1.5% active;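 active means inhibition above the mean inhibition across the screen plus 3 SD, cut at about 25% in these data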;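 further: inhibitors block binding of the rhodamine activity-based probe so polarization drops; 0% = enzyme with DMSO and 100% = wells lacking pPAFAH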
Target sequence (Q13093 whole entry, looked up): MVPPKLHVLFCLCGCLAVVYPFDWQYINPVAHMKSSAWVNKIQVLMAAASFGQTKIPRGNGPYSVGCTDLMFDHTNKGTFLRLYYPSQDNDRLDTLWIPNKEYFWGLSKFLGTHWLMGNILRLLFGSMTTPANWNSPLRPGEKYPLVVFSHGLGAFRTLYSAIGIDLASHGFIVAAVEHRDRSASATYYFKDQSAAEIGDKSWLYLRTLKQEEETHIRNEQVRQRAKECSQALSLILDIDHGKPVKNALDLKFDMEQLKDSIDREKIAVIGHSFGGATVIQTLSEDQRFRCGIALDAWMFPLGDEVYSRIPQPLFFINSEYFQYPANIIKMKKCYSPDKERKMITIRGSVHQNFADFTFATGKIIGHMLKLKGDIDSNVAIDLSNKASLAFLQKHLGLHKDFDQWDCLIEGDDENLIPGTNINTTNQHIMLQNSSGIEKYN
DSG3 Ab inh: inhibitors of pemphigus antibody binding to DSG3, primary screen, biochemical, bead-based, flow cytometry, scFv-GFP. Desmoglein-3 (Homo sapiens), P32926. DSG3-coupled beads, scFv-anti-DSG3-GFP binding; hits give low values. binding (percent of control), % at 10 µM. 310,000 tested, 0.48% active. AID 588358, 2011;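 active means binding more than 3 SD below its plate's average and above zero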;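 further: hits lower antibody fragment binding to DSG3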
PAFAH1B3 inh: PAFAH1B3 enzyme inhibitors, primary screen, biochemical, fluorescence polarization, human; Platelet-activating factor acetylhydrolase IB subunit alpha1 (Homo sapiens), Q15102; recombinant PAFAH1B3, FP-rhodamine probe; inhibition, % at 3.39 µM; 340,000 tested, 0.28% active; AID 492972, 2010;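 active means inhibition above the screen-wide average of all tested compounds plus 3 SD, cut at about 25% in these data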;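 further: 0% = enzyme with DMSO only and 100% = wells lacking PAFAH1B3 protein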
PAFAH2 inh: PAFAH2 enzyme inhibitors, primary screen, biochemical, fluorescence polarization, human; Platelet-activating factor acetylhydrolase 2, cytoplasmic (Homo sapiens), Q99487; recombinant PAFAH2, FP-rhodamine activity probe; 340,000 tested, 0.99% active; inhibition, % at 3.39 µM;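 active means inhibition above the mean over all tested compounds plus 3 SD, cut at about 30% in these data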;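 further: inhibitors block probe labeling of enzyme so polarization drops; 0% = enzyme with DMSO and 100% = wells lacking PAFAH2 protein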
PAFAH1B3 confirm: PAFAH1B3 enzyme inhibitors, confirmation, biochemical, fluorescence polarization, human; shares compounds with PAFAH1B3 inh; recombinant PAFAH1B3, FP-Rh activity-based probe; inhibition, % at 3.39 µM; 390 tested, 30% active; AID 493032, 2011;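 active means average inhibition over triplicate runs above the hit cutoff set in the earlier primary screen, cut at about 25% in these data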;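 further: 0% = enzyme with DMSO and 100% = wells lacking PAFAH1B3 protein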
Numbers without * were called inactive; ? = inconclusive; . = no result given. Most compounds without a hit are left out; they make up all but 3.8% or so of the library.

SMILES	PfM18AAP inh	PAFAH1B2 FP inh	pPAFAH FP inh	DSG3 Ab inh	PAFAH1B3 inh	PAFAH2 inh	PAFAH1B3 confirm
CN(Cc1ccc(F)cc1)C(=O)CNC(=O)C1CCCCC1	-14	1	0	103	-1	1	.
CC(=O)Nc1ccc(-c2csc(Nc3ccccn3)n2)cc1	-1	1	9	87	11	2	.
COc1cc2c(cc1OC)CN(C(=O)/C=C/c1cc(OC)c(OC)c(OC)c1)CC2	1	18	-4	104	30*	25	9
C/C(=N/Nc1nc(C)cc(-c2ccccc2)n1)c1ccco1	13	-1	-3	122	4	-2	.
CC(=O)Nc1ccc(S(=O)(=O)N2CCNC(=O)C2)cc1	.	2	1	96	9	-3	.
Cc1cccc2c1NC(=O)C2=O	.	14	.	93	36*	16	25
CCOc1ccccc1NS(=O)(=O)c1ccc2c(c1)N(C)CCO2	0	0	-2	.	-4	5	.
NC(=S)NN=C1CSSC1	.	.	.	102	.	.	.
O=C(N/N=C1\C/C(=N\NC(=O)c2ccncc2)c2ccccc21)c1ccncc1	-3	14	22	100	28*	22	12
CCOC(=O)c1ccc(COC(=O)c2nonc2N)cc1	-4	4	4	105	8	8	.
COC(=O)c1ccccc1NC1=C/C(=N\S(=O)(=O)c2cccs2)c2ccccc2C1=O	18	19	21	85	55*	9	52*
CC(=O)Nc1ccc(S(=O)(=O)/N=C2\C(=O)c3ccccc3C([O-])=C2n2cc[n+](-c3ccccn3)c2)cc1	0	11	7	94	38*	7	19
O=C(O)c1cc(NN=C2c3ccccc3-c3ccccc32)ccc1Cl	-4	9	5	106	48*	24	37*
Cc1ccc(NC(=Nc2ccc(Br)cc2)N2CCOCC2)cc1C	-3	0	4	?	3	-11	.
CCc1ccc(NC2=CC(=O)C(=O)c3ccccc32)cc1	.	9	.	98	59*	18	37*
COc1ccccc1OCC(=O)Nc1cc(C)ccc1NC(=O)c1ccco1	2	-4	-9	108	8	3	.
CCOc1ccc(CNC(=O)C2CCN(S(=O)(=O)N3CCC(C)CC3)CC2)cc1OC	.	.	.	100	.	.	.
COc1cccc(CN(C(=O)Cc2c[nH]c3ccccc23)C(C(=O)NC2CCCCC2)c2cccs2)c1 (configuration not stated)	2	9	5	104	-2	-1	.
Cn1c(C(=O)NN)cc2cc(OCc3ccccc3)ccc21	.	.	1	100	.	.	.
CN1OC[C@@H]2CN(C(=O)C(C)(C)C)[C@H](c3cccc(-c4ccccc4)c3)C[C@@H]21	.	7	.	106	5	-4	.
O=C(Nc1ccc(Br)cc1)c1cnc[nH]1	-4	4	-1	92	0	-3	.
CC(=O)Nc1ccc(-c2cc(N)n(-c3ccccc3)n2)cc1	5	-3	5	98	-1	-6	.
COc1cc(NS(=O)(=O)c2ccc(NC(=S)NC(=O)/C=C/c3ccco3)cc2)ncn1	8	9	.	98	29*	27	17
COc1ccc(CNC(=O)c2c(C)oc3c2C(=O)c2ccccc2C3=O)cc1	-6	8	-2	100	37*	24	18
CCCc1cc(=O)oc2cc(C)cc(OCC(=O)Nc3ccccn3)c12	1	-1	3	.	6	-3	.
SMILES	PfM18AAP inh	PAFAH1B2 FP inh	pPAFAH FP inh	DSG3 Ab inh	PAFAH1B3 inh	PAFAH2 inh	PAFAH1B3 confirm
O=C(NC1=C(NC2CCS(=O)(=O)C2)C(=O)c2ccccc2C1=O)c1ccccc1 (configuration not stated)	3	13	8	97	66*	13	36*
CCOc1ccccc1/C=C/c1nc2ccccc2[nH]c1=O	15	6	.	105	28*	1	7
O=C(O)c1cccc(NN=C2c3ccccc3-c3ccccc32)c1	10	5	.	81	42*	20	31*
COc1cc(C2Nc3cccc4cccc(c34)N2)cc(OC)c1O	1	13	6	100	35*	23	11
Cc1cccnc1NC(=O)CN1C(=O)NC(C)(c2ccc3ccccc3c2)C1=O (configuration not stated)	.	2	2	103	2	-1	.
CCOC(=O)c1c(C)oc2c1c(C=NCCO)c(O)c1ccccc12	8	7	.	103	30*	9	12
Oc1ccccc1C1=NC(c2ccccc2)NC(c2ccccc2)C1 (configuration not stated)	.	.	.	108	.	.	.
[O-][n+]1c2c(c3c4non(O)c4ccc31)CCCC2	20	5	24	119	28*	8	16
CC(C)c1ccc(OCC(=O)NNC(=S)NC(=O)c2ccco2)c(Br)c1	-4	18	9	103	27*	8	9
CCOC(=O)c1c(C)[nH]c(C)c1C(=O)COC(=O)c1ccc([N+](=O)[O-])s1	.	18	18	.	45*	17	14
CCOc1ccccc1OCCCC(=O)N1CCN(S(=O)(=O)c2ccccc2C#N)CC1	.	.	.	100	.	.	.
O=C(COC(=O)c1ccco1)Nc1cccc(S(=O)(=O)N2CCOCC2)c1	.	.	.	106	.	.	.
COc1ccc(-c2cc(CNS(=O)(=O)c3ccc(F)cc3)on2)cc1	12	2	4	105	5	1	.
O=C(Nc1ccc(S(=O)(=O)N2CCOCC2)cc1)c1ccccc1	1	0	4	94	1	-1	.
Cn1nc(C(C)(C)C)c(NC(=O)c2ccc(F)cc2)c1C(C)(C)C	-18	-2	1	.	31*	-4	7
Cc1ccc(S(=O)(=O)/N=C2\C(=O)c3ccccc3C([O-])=C2n2cc[n+](CCC(C)C)c2)cc1	0	7	10	122	26*	5	22

Source: PubChem BioAssay (several laboratories)
